Each structure is given as a SMILES string. Values joined by “and” are separate entries in the source; they are usually repeats but may differ in a detail not shown here. Equal entries are not always repeated. The panel holds about 83,000 compounds, 20% with a hit somewhere; the sample as a whole holds those more often.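 Interpretation: 100, growth as untreated; towards 0, rising growth inhibition; 0, no net growth; 0 to -100, cell death. Compounds scoring below 10 were considered active.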 Active and inactive are the calls of the source.

Results on 6 compounds are retold here after PubChem BioAssay (NCI).

Holding throughout (experiment): NCI-60 one-dose screen, 48 h (100 = growth as untreated, 0 = no growth, -100 = all killed)
Holding throughout (details): 10 µM unless noted

The subject of test [1] is HCT-15 colon.
The test system of test [2] is HT29 colon.
The subject of test [3] is SNB-75 CNS.
Test [4] has as its system SNB-19 CNS.
Test [5] deals with U251 CNS.
The test system of test [6] is PC-3 prostate.
Test [7] deals with SK-MEL-5 melanoma.
The subject of test [8] is UACC-62 melanoma.
For test [9], the system named is LOX IMVI melanoma.
Test [10] has as its system SK-MEL-28 melanoma.
The subject of test [11] is SK-MEL-2 melanoma.
The test system of test [12] is EKVX NSCLC.
Test [13] has as its system SN12C renal.
In test [14] the test system is UO-31 renal.
For test [15], the system named is TK-10 renal.
The subject of test [16] is ACHN renal.
In test [17] the test system is CAKI-1 renal.
Test [18] relates to A498 renal.
The test system of test [19] is CCRF-CEM leukemia.
Test [20] concerns MOLT-4 leukemia.

For the compound `O=C1/C(=C/c2cn(-c3ccccc3)nc2-c2ccccc2)SC(=S)N1c1ccc(Cl)cc1`, the growth in [1] is 73% (inactive); in [2] it was 99.1% (inactive); in test [3], 90.4% (inactive); in [4], 71.9% (inactive); in [5], 57.2% (inactive); in [6], 56.8% (inactive). Further, the growth in test [7] is 78.5% (inactive); in [8], 57.5% (inactive); in [9], 63.3% (inactive); in [10] it was 73.5% (inactive); in test [11], 97.4% (inactive); in [12], 81.9% (inactive). The growth was 69.2% (inactive) in test [13]; 65.7% (inactive) in [14]; 91.8% (inactive) in test [15]; 81.9% (inactive) in [16]; 75.2% (inactive) in test [17]; 67% (inactive) in test [18]. For the same compound, the growth in test [19] is 54% (inactive); in test [20] it was 74.7% (inactive).

`CC(=O)c1c(C)nc(SCC(=O)Nc2ccc(Cl)cc2)n1-c1ccc(Cl)cc1`: the growth in [1] is 84.6% (inactive); in test [2], 83% (inactive); in test [3], 73.1% (inactive); in test [4] it was 93.7% (inactive); in test [5], 89.8% (inactive); in [6], 71.8% (inactive). For the same compound, the growth in test [7] was 81.9% (inactive); in test [8] it was 69.7% (inactive); in test [9], 93.1% (inactive); in test [10], 104% (inactive); in [11] it was 94% (inactive); in [12], 95.5% (inactive). Also, the growth is 87% (inactive) in test [13]; 80.9% (inactive) in [14]; 99.5% (inactive) in test [15]; 93.7% (inactive) in [16]; 81.7% (inactive) in [17]; 83.2% (inactive) in test [18]. Also, the growth in test [19] is 87.5% (inactive); in test [20], 64.1% (inactive).

Turning to `O=c1c2c([nH]c3ccccc13)CCCC2`, the growth in [1] is 94.8% (inactive) and 23.8% (inactive); in [2], 102% (inactive) and 2.59% (active); in test [3] it was 33.5% (inactive); in [4] it was 102% (inactive) and 56.9% (inactive); in test [5], 97.4% (inactive) and 24.3% (inactive); in [6], 85.3% (inactive) and 57.9% (inactive). Further, the growth was 99.3% (inactive) and 37.5% (inactive) in test [7]; 89.6% (inactive) and 53.7% (inactive) in [8]; 102% (inactive) and 37.3% (inactive) in test [9]; 106% (inactive) and 53.8% (inactive) in test [10]; 103% (inactive) and -12% (active) in test [11]; 103% (inactive) in test [12]. Besides, the growth is 95.8% (inactive) and 56.5% (inactive) in test [13]; 87.6% (inactive) and 50.4% (inactive) in [14]; 104% (inactive) and 62.2% (inactive) in [15]; 96.5% (inactive) and 57.9% (inactive) in test [16]; 98.6% (inactive) and 54.6% (inactive) in [17]; 102% (inactive) and 49.1% (inactive) in test [18]. In addition, the growth in test [19] was -32.1% (active) and 37.1% (inactive); in [20], 83.4% (inactive) and 34.7% (inactive).

Turning to `Brc1ccc(/C=C(/C2=NCCN2)n2ccc3ccccc32)cc1`, the growth in test [1] was 73.7% (inactive); in test [2], 65.1% (inactive); in test [3], 33% (inactive); in [4] it was 85.1% (inactive); in test [5], 65.6% (inactive); in test [6], 45% (inactive). In addition, the growth in test [7] is 73.4% (inactive); in [8], 75.8% (inactive); in test [9], 50.5% (inactive); in test [10] it was 100% (inactive); in test [11], 90.9% (inactive); in test [12] it was 79% (inactive). Further, the growth in test [13] is 73.8% (inactive); in test [14], 37.2% (inactive); in test [15] it was 68.1% (inactive); in test [16] it was 68.7% (inactive); in [17], 39.7% (inactive); in test [18] it was 87.4% (inactive). In addition, the growth was 59.6% (inactive) in test [19] and 9.21% (active) in test [20].

Turning to `Cc1c(O)c(O)cc2c3c(oc12)CC(c1ccc2c(c1)OCO2)CC3=O` (stereo not given), the growth in [1] was 64.5% (inactive); in [2] it was 94.3% (inactive); in test [3] it was 87.8% (inactive); in test [4], 101% (inactive); in test [5], 100% (inactive); in test [6], 81.1% (inactive). Moreover, the growth in [7] was 82.1% (inactive); in [8] it was 53.4% (inactive); in test [9] it was 59.7% (inactive); in test [10], 105% (inactive); in [11], 83.8% (inactive); in [12], 79% (inactive). The growth is 94.9% (inactive) in [13]; 56% (inactive) in test [14]; 115% (inactive) in test [15]; 75.9% (inactive) in test [16]; 98.6% (inactive) in test [17]; 102% (inactive) in [18]. Also, the growth in test [19] is 69.3% (inactive); in test [20], 84.4% (inactive).

On to `CC(=O)OC[C@]12CCC(C)(C)C=C1[C@H]1CC[C@@H]3[C@@]4(C)CCCNC(C)(C)[C@@H]4CC[C@@]3(C)[C@]1(C)CC2`, for which the growth is 89.6% (inactive) in [1]; 31.6% (inactive) in test [2]; 71.8% (inactive) in [3]; 53.4% (inactive) in [4]; 35.3% (inactive) in test [5]; 37% (inactive) in [6]. For the same compound, the growth in [7] is 9.31% (active); in test [8], 34.4% (inactive); in test [9], 72.5% (inactive); in [10], 59.1% (inactive); in [11], 90.7% (inactive); in [12], 89.5% (inactive). The growth in [13] was 68.8% (inactive); in test [14], 91.5% (inactive); in test [15] it was 94.9% (inactive); in [16], 99.3% (inactive); in test [17] it was 88.9% (inactive); in [18], 97.9% (inactive). In addition, the growth in [19] was 39.3% (inactive); in [20] it was 38.8% (inactive).
